Measured values from PubChem BioAssay (Tox21).
“And” between values parts separate entries of the source, which are not always exact repeats. Identical values can stand only once. Results filed as inconclusive are left out. The source made the active and inactive calls. Unless noted, calls come from the whole dose curve; as a rule, active = well fitted curve in the direction sought with a large enough effect in the repeat runs; inconclusive = weak or mixed curves; inactive = no such curve, though single readings can be large; an effect the other way counts as inactive or inconclusive.

How the values were obtained:
[1] = qHTS assay to identify small molecule agonists of the sonic hedgehog signaling (Shh) pathway (AID 1259368; calls by dose curve;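 note: NIH/3T3-derived 3T3Gli1-Luc cells carrying a stable Gli1-driven firefly luciferase reporter; series mostly up to about 92 µM; nearly all actives have a fitted effect of over 15% in size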)
How it was run: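 Luminescent signal was taken as a measure of Gli1-controlled luciferase expression in stably transfected NIH/3T3-derived cells that had been treated for 24 hr with compounds delivered in DMSO.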

[2] = biological target: Estrogen receptor beta (Homo sapiens) (UniProt Q92731); assay: qHTS assay to identify small molecule agonists of the estrogen receptor beta (ER-beta) signaling pathway (AID 1259377; active = well fitted activation curve with a large enough effect in the signal ratio in the repeat runs, not every such curve was filed as active; the % refers to the signal ratio)
Sequence of Estrogen receptor beta (Homo sapiens) (Q92731 whole entry, looked up): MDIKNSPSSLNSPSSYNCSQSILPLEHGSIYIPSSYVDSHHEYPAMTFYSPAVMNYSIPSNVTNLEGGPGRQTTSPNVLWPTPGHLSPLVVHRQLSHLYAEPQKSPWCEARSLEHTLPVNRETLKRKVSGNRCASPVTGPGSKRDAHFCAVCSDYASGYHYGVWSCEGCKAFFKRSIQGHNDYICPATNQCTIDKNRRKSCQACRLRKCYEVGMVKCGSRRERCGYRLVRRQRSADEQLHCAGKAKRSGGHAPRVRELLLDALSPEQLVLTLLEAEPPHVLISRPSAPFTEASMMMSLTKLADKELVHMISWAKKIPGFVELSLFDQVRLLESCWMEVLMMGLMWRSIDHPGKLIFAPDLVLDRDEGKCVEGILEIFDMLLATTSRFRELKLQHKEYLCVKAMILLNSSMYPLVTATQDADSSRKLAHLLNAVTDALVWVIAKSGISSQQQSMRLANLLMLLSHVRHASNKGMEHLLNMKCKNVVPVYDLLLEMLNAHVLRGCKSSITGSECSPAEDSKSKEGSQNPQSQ
How it was run: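 In HEK293T cells bearing a UAS-beta-lactamase reporter under ER-beta control, DMSO-delivered compounds were incubated for 16 hr at 37C. Activity was detected as fluorescence 2 hours after LiveBLAzer B/G FRET substrate addition.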

[3] = qHTS assay to identify small molecule agonists of the androgen receptor (AR) signaling pathway in the presence of an antagonist - cell viability counter screen (AID 1259379); note: nearly all actives have a fitted effect of over 25% in size; note: potency is the fitted concentration of half-maximal effect
How it was run: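 In MDA-kb2 cells (human breast carcinoma, MMTV-luciferase), compounds at 15 concentrations plus 3.0uM nilutamide; 16 hr, 37C, 0% CO2; CellTiter-Fluor fluorescence read for viability.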

[4] = qHTS assay to identify small molecule agonists of the estrogen receptor beta (ER-beta) signaling pathway - cell viability counter screen (AID 1259380); note: nearly all actives have a fitted effect of over 30% in size; note: potency is the fitted concentration of half-maximal effect
How it was run: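 Viability of ER-beta-UAS-bla HEK293T cells was determined by CellTiter-Glo luminescence following 16 hr treatment with test compounds at 37C.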

[5] = qHTS assay to identify small molecule antagonists of the estrogen receptor beta (ER-beta) signaling pathway - cell viability counter screen (AID 1259382); note: series mostly up to about 92 µM; nearly all actives have a fitted effect of over 55% in size
How it was run: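 Tox21 10K library tested in qHTS format on ER-beta-bla HEK293T cells stimulated with 1nM E2; 16 hr treatment at 37C. Same-well CellTiter-Glo luminescence served as the cell viability measure.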

[6] = biological target: Estrogen receptor (Homo sapiens) (UniProt P03372); assay: qHTS assay to identify small molecule agonists of the estrogen receptor alpha (ER-alpha) signaling pathway in the presence of an antagonist (AID 1259383; calls by dose curve; note: nearly all actives have a fitted effect of over 15% in size; note: potency is the fitted concentration of half-maximal effect; for activation: top concentration of the series differs between compounds)
Sequence of Estrogen receptor (Homo sapiens) (P03372 whole entry, looked up): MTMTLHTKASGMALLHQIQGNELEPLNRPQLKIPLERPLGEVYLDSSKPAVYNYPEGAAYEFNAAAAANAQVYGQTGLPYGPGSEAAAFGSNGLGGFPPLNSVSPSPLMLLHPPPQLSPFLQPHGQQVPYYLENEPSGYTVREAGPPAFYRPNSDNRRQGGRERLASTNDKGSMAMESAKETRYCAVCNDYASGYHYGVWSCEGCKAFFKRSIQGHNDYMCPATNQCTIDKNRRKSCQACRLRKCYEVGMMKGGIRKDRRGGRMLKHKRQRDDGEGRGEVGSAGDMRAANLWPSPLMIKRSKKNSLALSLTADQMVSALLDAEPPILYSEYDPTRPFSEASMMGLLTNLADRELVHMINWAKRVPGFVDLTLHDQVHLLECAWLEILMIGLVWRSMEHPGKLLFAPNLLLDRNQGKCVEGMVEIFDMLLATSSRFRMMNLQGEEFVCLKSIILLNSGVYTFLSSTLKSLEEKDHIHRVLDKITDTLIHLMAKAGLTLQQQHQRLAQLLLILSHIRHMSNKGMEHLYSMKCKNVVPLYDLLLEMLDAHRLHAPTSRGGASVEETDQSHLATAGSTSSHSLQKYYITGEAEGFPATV
How it was run: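 In VM7Luc4E2 cells, 4,000 per well, compounds at 15 concentrations were co-incubated 22hr at 37C with 10.0nM final ICI-182,780. Luminescence from the stably transfected 4×ERE-luciferase reporter was recorded 30min after ONE-Glo addition.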

[7] = qHTS assay to identify small molecule agonists or antagonists of the thyroid stimulating hormone receptor (TSHR) signaling pathway - wild type cell line counter screen (AID 1259384; calls by dose curve)
How it was run: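 Wild-type Hek293 cells, 800/well, 18 h at 37C, then compound with Ro20-1724 for 30 min RT. cAMP by HTRF (cAMP-d2/anti-cAMP cryptate), 1 h RT, fluorescence read. 15 concentrations, triplicates.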

[8] = biological target: Thyrotropin receptor (Homo sapiens) (UniProt P16473); assay: qHTS assay to identify small molecule antagonists of the thyroid stimulating hormone receptor (TSHR) signaling pathway (AID 1259385; calls by dose curve; note: nearly all actives have a fitted effect of over 20% in size)
Sequence of Thyrotropin receptor (Homo sapiens) (P16473 whole entry, looked up): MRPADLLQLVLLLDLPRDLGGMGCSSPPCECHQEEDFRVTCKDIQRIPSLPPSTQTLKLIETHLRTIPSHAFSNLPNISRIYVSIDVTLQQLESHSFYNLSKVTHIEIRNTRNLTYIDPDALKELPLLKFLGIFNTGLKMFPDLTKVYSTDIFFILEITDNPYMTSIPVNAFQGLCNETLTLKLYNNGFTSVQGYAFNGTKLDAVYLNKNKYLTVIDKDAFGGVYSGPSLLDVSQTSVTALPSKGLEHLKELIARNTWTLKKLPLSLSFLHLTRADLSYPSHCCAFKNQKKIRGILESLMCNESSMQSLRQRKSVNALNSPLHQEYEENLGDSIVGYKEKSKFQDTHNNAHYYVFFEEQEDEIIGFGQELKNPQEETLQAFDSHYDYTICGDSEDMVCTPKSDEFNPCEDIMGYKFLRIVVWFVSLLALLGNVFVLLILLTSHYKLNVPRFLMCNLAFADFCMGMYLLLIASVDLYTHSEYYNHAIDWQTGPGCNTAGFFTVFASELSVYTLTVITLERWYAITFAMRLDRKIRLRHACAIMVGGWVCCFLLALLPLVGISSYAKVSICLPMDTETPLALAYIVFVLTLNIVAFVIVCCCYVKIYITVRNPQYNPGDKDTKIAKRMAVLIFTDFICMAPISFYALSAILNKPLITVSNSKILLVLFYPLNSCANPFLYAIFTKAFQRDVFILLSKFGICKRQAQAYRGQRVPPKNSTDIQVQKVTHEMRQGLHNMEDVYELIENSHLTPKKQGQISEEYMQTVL
How it was run: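 TSHR-HEK293 cells (800/well) plated 18 h, then compounds with Ro20-1724 and TSH at 1.5 ng/mL final, 30 min at room temperature. cAMP quantified by HTRF (cAMP-d2/anti-cAMP-cryptate, 1 h); 15 concentrations in triplicate.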

[9] = qHTS assay to identify small molecule agonists of the estrogen receptor alpha (ER-alpha) signaling pathway in the presence of an antagonist - cell viability counter screen (AID 1259386);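 note: cells exposed to compounds for 22 h at 37 °C before the viability read; nearly all actives have a fitted effect of over 30% in size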; note: potency is the fitted concentration of half-maximal effect
How it was run: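 Fluorescent CellTiter-Fluor viability signal from VM7Luc4E2 cells, with the reagent added during the final hour of a 22hr compound exposure at 37C in the presence of 10.0nM ICI-182,780.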

[10] = biological target: Progesterone receptor (Homo sapiens) (UniProt P06401); assay: qHTS assay to identify small molecule agonists of the progesterone receptor (PR) signaling pathway (AID 1346784; calls by dose curve; note: nearly all actives have a fitted effect of over 30% in size; note: potency is the fitted concentration of half-maximal effect)
Sequence of Progesterone receptor (Homo sapiens) (P06401 whole entry, looked up): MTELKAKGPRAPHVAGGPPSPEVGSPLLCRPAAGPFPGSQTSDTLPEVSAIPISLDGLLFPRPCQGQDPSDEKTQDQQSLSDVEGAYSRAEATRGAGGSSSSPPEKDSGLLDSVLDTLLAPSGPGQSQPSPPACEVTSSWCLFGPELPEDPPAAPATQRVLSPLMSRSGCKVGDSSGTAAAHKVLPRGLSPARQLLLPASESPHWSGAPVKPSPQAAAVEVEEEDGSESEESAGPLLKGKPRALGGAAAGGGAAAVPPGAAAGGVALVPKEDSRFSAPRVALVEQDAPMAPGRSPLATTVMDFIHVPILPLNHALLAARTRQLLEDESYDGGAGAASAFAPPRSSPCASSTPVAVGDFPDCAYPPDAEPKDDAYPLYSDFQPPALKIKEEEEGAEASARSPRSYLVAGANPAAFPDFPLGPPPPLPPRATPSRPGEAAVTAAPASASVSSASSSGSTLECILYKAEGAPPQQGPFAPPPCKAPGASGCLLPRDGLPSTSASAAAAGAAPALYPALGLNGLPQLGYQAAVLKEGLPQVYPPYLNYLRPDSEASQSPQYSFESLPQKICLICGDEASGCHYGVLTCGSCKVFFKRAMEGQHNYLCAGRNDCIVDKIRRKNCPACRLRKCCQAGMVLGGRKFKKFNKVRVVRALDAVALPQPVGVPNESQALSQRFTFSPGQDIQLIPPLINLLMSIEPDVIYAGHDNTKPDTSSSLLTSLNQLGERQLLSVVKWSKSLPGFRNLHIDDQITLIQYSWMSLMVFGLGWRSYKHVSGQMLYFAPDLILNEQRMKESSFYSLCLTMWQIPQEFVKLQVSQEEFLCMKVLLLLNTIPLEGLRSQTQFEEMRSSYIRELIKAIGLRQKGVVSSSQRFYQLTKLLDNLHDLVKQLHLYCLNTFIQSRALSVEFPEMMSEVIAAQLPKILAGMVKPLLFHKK
How it was run: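 Using charcoal-stripped serum (2%) to limit endogenous steroids, PR-UAS-bla HEK 293T cells received compounds for 16 hr at 37C after 6 hr plating; beta-lactamase FRET fluorescence was recorded following 2 hr substrate loading at room temperature.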

[11] = qHTS assay to identify small molecule antagonists of the TGF-beta/Smad signaling pathway - cell viability counter screen (AID 1346824); note: nearly all actives have a fitted effect of over 50% in size
How it was run: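 SBE-bla HEK 293T cells, incubated overnight, then compound plus 0.25 ng/mL TGF-beta1 (stock added) for 5 hr at 37 C. Viability was read in the same wells by CellTiter-Glo luminescence after 30 min at room temperature.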

[12] = qHTS assay to identify small molecule agonists of the TGF-beta/Smad signaling pathway - cell viability counter screen (AID 1346829); note: top concentration of the series differs between compounds; nearly all actives have a fitted effect of over 45% in size
How it was run: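 CellTiter-Glo luminescence readout; SBE-bla HEK 293T cells, overnight plating, compound 5 hr at 37 C/5% CO2, then bla substrate 2 hr RT, then CellTiter-Glo 30 min RT.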

[13] = qHTS assay to identify small molecule agonists of the TGF-beta/Smad signaling pathway (AID 1346859; active = well fitted activation curve with a large enough effect in the signal ratio in the repeat runs, not every such curve was filed as active; the % refers to the signal ratio; note: series mostly up to about 77 µM)
How it was run: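 Stable Smad binding element-beta-lactamase HEK 293T cells; 5 hr compound exposure at 37 C under 5% CO2; 2 hr room-temperature substrate step; fluorescence excited at 405 nm, collected at 460 nm and 530 nm.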

[14] = biological target: Thyrotropin-releasing hormone receptor (Homo sapiens) (UniProt P34981); assay: qHTS assay to identify small molecule antagonists of the thyrotropin-releasing hormone receptor (TRHR) signaling pathway (AID 1346877; active = well fitted inhibition curve with a large enough effect in the repeat runs, not every such curve was filed as active; note: series mostly up to about 51 µM)
Sequence of Thyrotropin-releasing hormone receptor (Homo sapiens) (P34981 whole entry, looked up): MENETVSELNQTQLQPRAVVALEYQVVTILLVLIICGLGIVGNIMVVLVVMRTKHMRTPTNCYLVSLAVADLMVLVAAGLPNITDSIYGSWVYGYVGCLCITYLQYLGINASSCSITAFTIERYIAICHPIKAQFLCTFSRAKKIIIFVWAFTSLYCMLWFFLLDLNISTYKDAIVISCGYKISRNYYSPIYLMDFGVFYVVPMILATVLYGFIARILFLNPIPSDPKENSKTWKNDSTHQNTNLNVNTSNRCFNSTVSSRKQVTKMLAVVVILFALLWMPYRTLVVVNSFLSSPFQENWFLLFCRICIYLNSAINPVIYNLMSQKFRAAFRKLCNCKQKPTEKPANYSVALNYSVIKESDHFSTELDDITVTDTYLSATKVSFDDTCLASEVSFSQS
How it was run: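 In this cell-based calcium flux format, HEK293 cells expressing TRHR received test compound for 5 min before the agonist TRH (1 nM final). Dye loading lasted 2 h at 37 °C.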

[15] = biological target: Estrogen receptor beta (Homo sapiens) (UniProt Q92731); assay: qHTS assay to identify small molecule antagonists of the estrogen receptor beta (ER-beta) signaling pathway (AID 1259378; active = well fitted inhibition curve with a large enough effect in the signal ratio in the repeat runs, not every such curve was filed as active; the % refers to the signal ratio; note: potency is the fitted concentration of half-maximal effect)
How it was run: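 ER-beta-UAS-bla HEK293T cells in 2% charcoal-stripped FBS medium treated with compound plus 1nM final 17-beta-estradiol for 16 hr at 37C. Beta-lactamase reporter read by FRET substrate fluorescence after 2 hours at room temperature.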

[16] = biological target: Progesterone receptor (Homo sapiens) (UniProt P06401); assay: qHTS assay to identify small molecule antagonists of the progesterone receptor (PR) signaling pathway (AID 1346795; active = well fitted inhibition curve with a large enough effect in the signal ratio in the repeat runs, not every such curve was filed as active; the % refers to the signal ratio; note: potency is the fitted concentration of half-maximal effect)
How it was run: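 Inhibition of R5020-induced (1 nM final) beta-lactamase reporter signal in PR-UAS-bla HEK293T cells was scored by FRET fluorescence after overnight (16 hr) compound treatment.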

[17] = biological target: Androgen receptor (Homo sapiens) (UniProt P10275); assay: qHTS assay to identify small molecule agonists of the androgen receptor (AR) signaling pathway in the presence of an antagonist (AID 1259381; calls by dose curve; note: nearly all actives have a fitted effect of over 15% in size; note: potency is the fitted concentration of half-maximal effect)
Sequence of Androgen receptor (Homo sapiens) (P10275 whole entry, looked up): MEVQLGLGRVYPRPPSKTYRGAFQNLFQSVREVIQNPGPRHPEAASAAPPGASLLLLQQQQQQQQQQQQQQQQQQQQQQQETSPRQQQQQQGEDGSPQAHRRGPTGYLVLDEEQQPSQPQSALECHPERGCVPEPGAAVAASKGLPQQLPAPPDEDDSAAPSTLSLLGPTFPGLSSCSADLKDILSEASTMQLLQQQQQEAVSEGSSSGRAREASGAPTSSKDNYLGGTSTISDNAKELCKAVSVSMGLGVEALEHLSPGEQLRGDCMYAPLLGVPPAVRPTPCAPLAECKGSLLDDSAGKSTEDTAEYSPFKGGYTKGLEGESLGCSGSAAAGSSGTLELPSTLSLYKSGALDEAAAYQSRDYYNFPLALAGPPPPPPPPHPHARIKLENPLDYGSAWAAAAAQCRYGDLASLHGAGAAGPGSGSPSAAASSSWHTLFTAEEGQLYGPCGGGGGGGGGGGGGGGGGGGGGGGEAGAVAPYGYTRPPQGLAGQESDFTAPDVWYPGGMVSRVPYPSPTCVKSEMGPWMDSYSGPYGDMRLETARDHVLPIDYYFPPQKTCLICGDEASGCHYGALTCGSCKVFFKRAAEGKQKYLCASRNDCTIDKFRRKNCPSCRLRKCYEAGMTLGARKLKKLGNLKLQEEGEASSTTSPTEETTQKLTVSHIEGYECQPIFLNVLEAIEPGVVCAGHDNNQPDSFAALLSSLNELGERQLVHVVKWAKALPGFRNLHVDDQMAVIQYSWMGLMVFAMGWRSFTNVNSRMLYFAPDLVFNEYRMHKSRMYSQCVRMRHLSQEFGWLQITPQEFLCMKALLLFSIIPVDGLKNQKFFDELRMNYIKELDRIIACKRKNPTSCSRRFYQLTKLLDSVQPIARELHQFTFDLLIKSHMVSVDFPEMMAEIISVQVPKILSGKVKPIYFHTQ
How it was run: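 Here, 15-concentration compound series were pin-transferred onto MDA-kb2 MMTV-luciferase cells already dosed with nilutamide (3.0uM final). After 16hr at 37C, ONE-Glo was added and luminescence read 30min later at room temperature.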

[18] = qHTS assay to identify small molecule antagonists of the progesterone receptor (PR) signaling pathway - cell viability counter screen (AID 1346798); note: series mostly up to about 92 µM; nearly all actives have a fitted effect of over 50% in size
How it was run: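 ATP content as viability readout: CellTiter-Glo luminescence, 30 min room temperature, in PR-UAS-bla HEK293T cells after 16 hr compound/R5020 treatment at 37C and 5% CO2.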

[19] = qHTS assay to identify small molecule agonists of the progesterone receptor (PR) signaling pathway - cell viability counter screen (AID 1346799; calls by dose curve; note: nearly all actives have a fitted effect of over 45% in size; note: potency is the fitted concentration of half-maximal effect)
How it was run: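 Cytotoxicity in PR-bla HEK293T cells: 16 h compound, 37C; CellTiter-Glo added post-FRET read; luminescence after 30 min RT.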

Measured: Potency

CCOC(=O)N1CCC(n2c(=O)[nH]c3cc(Cl)ccc32)CC1
active: [3] 29.8 µM | [9] 23.7 µM
not listed: [15] | [16] | [17] | [18] | [19]
inactive: all other assays above

CC(=O)Oc1ccc(C(=C2CCCCC2)c2ccc(OC(C)=O)cc2)cc1
active: [15] 0.0106 µM | [6] 2.37 µM | [16] 13.3 µM
not listed: [4] | [14] | [17] | [18] | [19]
inactive: all other assays above

CC(=O)[C@H]1CC[C@H]2[C@@H]3C[C@H](C)C4=CC(=O)CC[C@]4(C)[C@H]3[C@@H](O)C[C@]12C
active: [17] 0.0841 µM | [10] 0.0067 µM
not listed: [6] | [8] | [9] | [16] | [18] | [19]
inactive: all other assays above

N#C/C(=C1\SCC(c2ccccc2Cl)S1)n1ccnc1 (centres undefined)
active: [16] 23.7 µM
not listed: [6] | [15] | [17] | [18] | [19]
inactive: all other assays above

Cc1cc(C(=C2C=CC(=Nc3ccc(S(=O)(=O)O)cc3S(=O)(=O)O)C=C2)c2ccc(Nc3ccc(S(=O)(=O)O)cc3)cc2)ccc1N
not listed: [7] | [8] | [9] | [17] | [19]
inactive: all other assays above

COC(OC)(C(=O)c1ccccc1)c1ccccc1
not listed: [6] | [16] | [17] | [19]
inactive: all other assays above

CC1CC(=O)NN=C1c1ccc(NCC(C)(C)NCC(O)COc2cc(Cl)ccc2C#N)cc1 (centres undefined)
not listed: [4] | [6] | [9] | [17]
inactive: all other assays above

Cc1c(C(=O)NN2CCCCC2)nn(-c2ccc(Cl)cc2Cl)c1-c1ccc(Cl)cc1
active: [16] 11.9 µM
not listed: [4] | [9] | [14] | [15] | [17] | [18] | [19]
inactive: all other assays above

Cc1nc2ccccn2c(=O)c1CCN1CCC(C(=O)c2ccc(F)cc2)CC1
inactive: [1] | [2] | [3] | [5] | [16] | [18] | [11] | [12] | [13] | [14]

O=C(CCCN1CCC(O)(c2ccc(Br)cc2)CC1)c1ccc(F)cc1
active: [4] 23.7 µM
not listed: [5] | [8] | [9] | [15] | [16] | [17]
inactive: all other assays above

CNC(=S)NC
active: [4] 13.7 µM | [19] 7.7 µM
not listed: [2] | [5] | [6] | [15] | [16] | [17] | [18]
inactive: all other assays above

CCCc1c(OCCCOc2ccc(OCC(=O)O)cc2)ccc(C(C)=O)c1O
active: [4] 17.2 µM
inactive: [1] | [3] | [17] | [6] | [7] | [8] | [10] | [19] | [11] | [12]

CCCCCCCCSCCO
not listed: [2] | [6] | [10] | [15] | [16] | [17] | [19]
inactive: all other assays above

Cc1ccc(S)cc1
not listed: [4] | [9] | [10] | [14] | [15] | [17] | [19]
inactive: all other assays above

CCCCN(CCCC)CCCOC(=O)c1ccc(N)cc1
inactive: [1] | [2] | [3] | [5] | [7] | [18] | [11] | [12] | [13] | [14]

CN(C)CCOC1=Cc2ccccc2Sc2ccc(Cl)cc21
active: [4] 26.6 µM
inactive: [1] | [3] | [7] | [10] | [18] | [19] | [11] | [12] | [13] | [14]

Cc1cc(O)c2c(O)c3c(O)cccc3cc2c1
not listed: [3] | [6] | [9] | [15] | [19]
inactive: all other assays above

COCc1c(C(C)C)nc(C(C)C)c(/C=C/[C@@H](O)C[C@@H](O)CC(=O)O)c1-c1ccc(F)cc1
inactive: [1] | [3] | [6] | [7] | [8] | [9] | [10] | [11] | [12] | [13]
active: [4] 298 nM and 1.08 µM

Fc1c(F)c(F)c(Br)c(F)c1F
not listed: [2] | [6] | [9] | [10] | [15] | [17] | [18]
inactive: all other assays above
